# The campaign covered roughly 400,000 compounds. About 2,100 (0.53%) were called active. Not shown: some 14% with an inconclusive outcome. This is one part of a sample in which actives are shown more often than they occur. The rule behind the calls is not given here.
# Target: Ataxin-2 (Homo sapiens) (UniProt Q99700)
# Experiment: qHTS for Inhibitors of ATXN expression.
# Format: functional
# Ataxin-2 (Homo sapiens), sequence (Q99700 whole entry): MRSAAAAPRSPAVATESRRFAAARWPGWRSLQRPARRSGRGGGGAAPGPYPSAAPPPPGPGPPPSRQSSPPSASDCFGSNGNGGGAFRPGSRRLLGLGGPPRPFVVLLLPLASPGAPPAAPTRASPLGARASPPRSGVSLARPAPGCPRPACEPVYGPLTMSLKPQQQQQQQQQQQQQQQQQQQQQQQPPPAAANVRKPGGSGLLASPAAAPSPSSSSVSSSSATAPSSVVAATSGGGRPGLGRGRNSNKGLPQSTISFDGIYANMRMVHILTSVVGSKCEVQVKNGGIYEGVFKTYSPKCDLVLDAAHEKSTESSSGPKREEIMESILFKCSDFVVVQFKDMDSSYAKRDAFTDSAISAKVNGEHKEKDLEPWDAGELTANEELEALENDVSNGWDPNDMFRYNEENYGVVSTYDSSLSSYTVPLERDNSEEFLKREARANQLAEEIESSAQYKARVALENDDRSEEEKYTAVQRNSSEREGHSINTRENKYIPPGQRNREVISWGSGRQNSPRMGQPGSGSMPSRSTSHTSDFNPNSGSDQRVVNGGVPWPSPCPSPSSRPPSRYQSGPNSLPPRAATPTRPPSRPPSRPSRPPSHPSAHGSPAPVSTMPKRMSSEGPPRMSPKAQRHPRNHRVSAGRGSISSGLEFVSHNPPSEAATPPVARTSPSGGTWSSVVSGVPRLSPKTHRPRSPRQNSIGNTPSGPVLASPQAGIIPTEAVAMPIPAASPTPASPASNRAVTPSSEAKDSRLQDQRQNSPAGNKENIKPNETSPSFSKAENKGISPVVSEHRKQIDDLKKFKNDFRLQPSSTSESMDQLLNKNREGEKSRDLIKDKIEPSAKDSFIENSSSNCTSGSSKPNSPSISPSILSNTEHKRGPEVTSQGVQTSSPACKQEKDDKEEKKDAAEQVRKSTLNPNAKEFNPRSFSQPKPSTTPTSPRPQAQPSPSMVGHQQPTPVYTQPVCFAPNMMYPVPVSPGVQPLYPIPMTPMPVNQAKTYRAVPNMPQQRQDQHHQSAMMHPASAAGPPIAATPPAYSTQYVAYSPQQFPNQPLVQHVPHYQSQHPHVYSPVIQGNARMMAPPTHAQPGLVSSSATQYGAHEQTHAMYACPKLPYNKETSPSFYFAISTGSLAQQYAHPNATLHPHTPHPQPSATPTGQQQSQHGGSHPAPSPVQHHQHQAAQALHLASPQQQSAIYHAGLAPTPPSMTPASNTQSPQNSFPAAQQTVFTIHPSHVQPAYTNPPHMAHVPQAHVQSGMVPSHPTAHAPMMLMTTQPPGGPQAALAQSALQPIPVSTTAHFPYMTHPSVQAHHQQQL
row,SMILES,Potency
1,O=C(N/N=C/c1sc(=O)n(Cc2ccc(Br)cc2)c1Cl)c1ccco1,20 µM (active)
2,CSC(SC)=C(C#N)C(=O)c1ccccc1,39.8 µM (active)
3,CC(=O)c1ccc(F)c(-c2cc(C)cc3c2OC(CNC(=O)c2csc(C)n2)C3)c1 (centres undefined),inactive
4,Oc1c(Cl)cc(Cl)cc1/C=N/c1nc[nH]n1,inactive
5,O=C(CCNC(=O)c1ccccc1)Nc1nc2ccccc2s1,inactive
6,C/C(=N\NC(=O)c1cc2ccccc2cc1O)c1ccc(C)o1,inactive
7,COc1ccc(-c2cn3nc4c(nc3n2)CCCC4)cc1,inactive
8,CCOCCCn1c(=N)c(C(=O)NCC2CCCO2)cc2c(=O)n3cc(C)ccc3nc21 (centres undefined),inactive
9,COc1ccc(CN(C)C(S)=Nc2ccc(Cl)cc2)cc1,inactive
10,COCCN1C=C(C(=O)OC)C(c2ccccc2C(F)(F)F)C(C(=O)OC)=C1,inactive
11,O=C(CN(c1ccc(Br)cc1)S(=O)(=O)c1ccc(Cl)c([N+](=O)[O-])c1)NCC1CCCO1 (centres undefined),31.6 µM (active)
12,Cc1ccccc1-c1nnn(CC(=O)Nc2ccc3c(c2)OCO3)n1,inactive
13,N#CC12COC3(CCCCC3C1(C#N)C#N)OC2=N (centres undefined),inactive
14,COc1ccc(C)cc1Nc1n[n+](-c2ccccc2)c(-c2c(OC)ccc3ccccc23)s1,20 µM (active)
15,Cc1cc(C)c(OCCCCNCc2ccccc2)c(Cl)c1,39.8 µM (active)
16,OCCCc1nc2n(n1)C(c1ccccc1)C=C(c1ccc(F)cc1)N2 (centres undefined),inactive
17,COc1ccc(CC(=O)Nc2ccc3nc(Nc4cccc(Cl)c4)cc(C)c3c2)cc1OC,inactive
18,COCCNC(=O)c1cnn2c(C(F)(F)F)cc(-c3ccc(C)cc3)nc12,inactive
19,Cn1cc(CN2CCC(n3nccc3NC(=O)c3ccc4c(c3)OCO4)CC2)cn1,inactive
20,COc1ccc(CCN(Cc2cc3cc(C)ccc3nc2O)C(C)=O)cc1OC,inactive
21,Cc1ccc(-n2c3nc(=O)n(C)c(=O)c-3cc3ccccc32)cc1,inactive
22,CC(NC1=NS(=O)(=O)c2ccccc21)C(=O)Nc1ccc(F)cc1Cl (centres undefined),inactive
23,NS(=O)(=O)c1ccc(NC(=O)COC(=O)COc2cccc(C(F)(F)F)c2)cc1,inactive
24,CCc1ccccc1NC(=O)c1sc2nc(C)cc(C)c2c1N,inactive
25,CC(O)C(/N=C/C1=C(O)OC(C)(C)OC1=O)C(=O)O (centres undefined),inactive

row,SMILES,Potency
1,CSCCC(NC(=O)COc1ccccc1)C(=O)N1CCCCCC1 (centres undefined),inactive
2,Cc1ccc(S(=O)(=O)NC23CC4CC(CC(C4)C2)C3)cc1,inactive
3,CCc1c(C)c(C#N)c2nc3ccccc3n2c1S,inactive
4,CCc1cc(=O)oc2cc(O[C@@H]3O[C@H](CO)[C@@H](O)[C@H](O)[C@H]3O)c(Cl)cc12,inactive
5,SC1=C2CCCCCC2=NC2(CCCCCC2)S1,44.7 µM (active)
6,CCOc1cc(C(N)=O)cc(Br)c1OCc1ccccc1,inactive
7,CC(C)(C)c1ccc(-n2nc(C#N)c(Cl)cc2=O)cc1,15.8 µM (active)
8,Nc1ccc(Cn2ccc3c4c(N)nc(N)nc4ccc32)cc1,29.9 µM (active)
9,Cc1ccc(C23OCCN2CCn2nc4ccccc4c23)cc1 (centres undefined),inactive
10,O=C1CCC(=O)N1c1nc2n(n1)C(c1ccccc1)C=C(c1ccc(Br)cc1)N2 (centres undefined),inactive
11,Cn1c(=O)n(CCOc2ccc([N+](=O)[O-])cc2)c2ccccc21,inactive
12,CCN(CC)c1ccc2c(C)c(Cl)c(=O)oc2c1,inactive
13,N=C(Cc1ccc(Cl)cc1)NOC(=O)c1cccc2ccccc12,39.8 µM (active)
14,OCCCc1nc2n(n1)C(c1ccccc1Cl)C=C(c1cccs1)N2 (centres undefined),inactive
15,Cc1noc(C)c1CSCC(=O)Nc1ccc(S(C)(=O)=O)cc1,inactive
16,Cc1ccc([N+](=O)[O-])cc1N/C=C1\CCCCC1=O,inactive
17,NC(=O)c1ccc(Oc2ccc(Cl)cc2)c([N+](=O)[O-])c1,inactive
18,CCCNC(=O)c1ccc2c(O)c(O)c(-c3ccc(C)cc3)nc2c1,inactive
19,COc1ccc(C(=O)C(CCCCC(CN(C)C)C(=O)c2ccc(OC)cc2)CN(C)C)cc1 (centres undefined),31.6 µM (active)
20,Nc1nnn(CC(=O)N/N=C/c2ccncc2)n1,inactive
21,COc1ccccc1C1CCCN1Cc1nc(-c2ccc(C)s2)oc1C (centres undefined),inactive
22,COC(=O)Cc1cnc(NC(=O)CSc2nc(O)cc(C(C)C)n2)s1,inactive
23,CCN(CC)C(=O)[C@H]1CC(CC(=O)NCc2cccc(C(F)(F)F)c2)C(=O)N2CCc3c([nH]c4ccccc34)[C@]12C (some centres undefined),22.4 µM (active)
24,Cc1nc2c(-c3ccc(Cl)cc3)cnn2c2c1CCC2,inactive
25,Nc1c(C(=O)Nc2ccccc2)sc2nc(-c3ccco3)ccc12,inactive

row,SMILES,Potency
1,O=C(c1nc(-c2ccc(Cl)cc2)n2c1CCCCC2)N1CCN(c2ccc(F)cc2)CC1,22.4 µM (active)
2,COC(=O)C1CCN(C(=O)COC(=O)c2ccc(N3CCCC3=O)cc2)CC1,inactive
3,O=c1c(Cl)cc(Cl)nn1-c1ccccc1,25.1 µM (active)
4,CCCN(CCC)CCCN=C(S)Nc1ccc2nc3n(c(=O)c2c1)CCCCC3,inactive
5,C[C@H]1CCCCO[C@@H](CN(C)S(=O)(=O)c2ccc(Cl)cc2)[C@@H](C)CN([C@@H](C)CO)C(=O)c2cc(NS(=O)(=O)c3ccccc3)ccc2O1,31.6 µM (active)
6,CCN(CC(=O)Nc1cc(Cl)ccc1C)C(=O)C1CCCCC1,inactive
7,O=C(NC1CCN(Cc2ccccc2)CC1)c1ccccc1Cl,inactive
8,C=CC[C@H](CC(=O)N(CCO)Cc1ccccc1)C(=O)N[C@@H](COC(=O)[C@@H](CC=C)CC(=O)OC(C)(C)C)Cc1c[nH]c2ccccc12,25.1 µM (active)
9,Cn1ncc(C#N)c1/N=C/N(Cc1ccccc1)Cc1ccccc1,inactive
10,O=C(NCCc1ccc(Cl)cc1)c1ccc2c(c1)N(Cc1ccc(F)cc1Cl)C(=O)CS2,14.1 µM (active)
11,CCOC(=O)c1c(NC(=O)C2=C(C)N=C(S)NC2c2ccc(C)cc2)sc(C)c1C (centres undefined),inactive
12,CNC(=O)c1cc2c(=O)n3cc(C)ccc3nc2n(C(C)C)c1=N,inactive
13,CCCCc1c(Cc2ccccc2)ncn1CCc1ccccc1OC,15.8 µM (active)
14,COc1cccc(CNC(=O)c2ccc(C)c(NC3=NC4CS(=O)(=O)CC4S3)c2)c1 (centres undefined),inactive
15,O=C(c1cccnc1)N1CCN(Cc2ccc3ccccc3c2)CC1,inactive
16,CCNC(=O)c1cc2c(=O)n3cccc(C)c3nc2n(Cc2ccc(C)cc2)c1=N,inactive
17,Cc1ccc(CCC(=O)Nc2ccc(Br)cc2)o1,inactive
18,O=C(CCn1nnc2ccccc21)N/N=C\Cc1ccccc1,inactive
19,COc1ccc(OC)c(NC(=O)c2cnc(Nc3ccc(C)c(Cl)c3)c3ccccc23)c1,inactive
20,CN1/C(=C/C=C/c2n(C)c3cc([N+](=O)[O-])c([N+](=O)[O-])cc3[n+]2C)C(C)(C)c2ccccc21,7.94 µM (active)
21,CCN(CC)c1ccc2cc(C=O)c(=O)oc2c1,inactive
22,COc1cc2ccc(=O)oc2c(O)c1O,inactive
23,CCOc1ccccc1NC(=O)/C=C/C(N)=O,39.8 µM (active)
24,COc1ccc(-c2c3c(nc4sc(C(=O)Nc5ccccc5)c(N)c24)CCC3)cc1,inactive
25,Nc1c(C(=O)NCCN2CCOCC2)c2nc3ccccc3nc2n1CCc1ccccc1F,inactive

row,SMILES,Potency
1,Cc1ccc(OCCn2cnc3ccccc3c2=O)c([N+](=O)[O-])c1,inactive
2,O=c1oc2ccccc2cc1-c1nc2c(s1)CCc1ccccc1-2,inactive
3,COc1ccccc1CNC(=O)Nc1nc(C(N)CCc2ccccc2)cs1 (centres undefined),39.8 µM (active)
4,CCC(=O)NCCCNc1nc2c(C)cccc2cc1C#N,inactive
5,CCOC(=O)CNc1c(-c2ccc(Cl)cc2)nc2cnccn12,inactive
6,Nn1cnnc1SCC(=O)N1CCc2ccccc2C1,inactive
7,COc1ccc(C[C@H]2CN3C(=NC[C@@H]3Cc3ccccc3)N2CCNC(=O)c2ccc(C)c(Br)c2)cc1,22.4 µM (active)
8,Cc1ccc2cc(C#N)c(NCCN=C(S)NCCCN3CCOCC3)nc2c1,inactive
9,CCn1c2ccccc2c(=O)c2ccccc21,inactive
10,C=CC[C@@H](CC(=O)N[C@H](CO)Cc1ccccc1)C(=O)N[C@H](COC(=O)[C@@H](CC=C)Cc1ccc(F)cc1)Cc1c[nH]c2ccccc12,25.1 µM (active)
11,COc1ccccc1-c1cc(C(F)(F)F)nc(S(=O)(=O)CCCC(=O)NCc2ccc(F)cc2)n1,26.7 µM (active)
12,C=CCNCCCCOc1cccc(Br)c1,inactive
13,CCC(=O)Oc1ccc2c(c1)OC1(OC(C)=O)OC(C)CC1=C2C (centres undefined),inactive
14,CC(O)CNC12CC3CC(CC(C3)C1)C2 (centres undefined),inactive
15,CC(=O)Nc1ccc(CN2CCN(C3CCCCC3)C(CCO)C2)cc1 (centres undefined),inactive
16,N#CC(C#N)=c1ccc2c(c1)NC1(CCCCC1)N=2,12.6 µM (active)
17,O=C(N[C@@H](Cc1ccccc1)C(=O)OCc1ccccc1)c1ccco1,inactive
18,CC1CCN(S(=O)(=O)N2CCN(C(=O)c3ccc4c(c3)OCO4)CC2)CC1,inactive
19,COc1ccc(C=CC(=O)c2ccc3cc(OC)c(OC)cc3c2)cc1OC,inactive
20,O=C(COC(=O)c1c2c(nc3ccccc13)/C(=C/c1ccco1)CC2)NC1CCCC1,inactive
21,COc1ccc(CCNC(=O)CCCn2c(=O)c3ccccc3n(CC(=O)Nc3ccc(C)cc3Cl)c2=O)cc1OC,20 µM (active)
22,CCN1CCN(c2nc(Nc3cc(OC)ccc3OC)nc(Nc3cc(OC)ccc3OC)n2)CC1,inactive
23,Cc1occc1C(=O)N1CCC2(CCCN(Cc3ccc(F)c(F)c3)C2)C1 (centres undefined),inactive
24,COc1cc(OC)nc(Nc2nc(C(N)Cc3ccc(Cl)cc3)cs2)n1 (centres undefined),35.5 µM (active)
